Reference: PubChem BioAssay (Tox21)
Records with an inconclusive call do not appear. Where a call stands in place of a potency, no number is given. The source made the active and inactive calls. Unless noted, calls come from the whole dose curve; as a rule, active = well fitted curve in the direction sought with a large enough effect in the repeat runs; inconclusive = weak or mixed curves; inactive = no such curve, though single readings can be large; an effect the other way counts as inactive or inconclusive.

Key:
[1] = qHTS assay to identify small molecule antagonists of the androgen receptor (AR) signaling pathway using the MDA cell line in the presence of 0.5 nM R1881 - cell viability counter screen (AID 1259242); note: nearly all actives have a fitted effect of over 45% in size
Summary of the method: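 Steps: plate MDA-kb2 cells, rest 5 hr at 37C without CO2; pin in compounds in DMSO; add R1881 to 0.5 nM final; incubate 16 hr; add CellTiter-Fluor, 30 min; read fluorescence.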

[2] = biological target: Estrogen receptor (Homo sapiens) (UniProt P03372); assay: qHTS assay to identify small molecule antagonists of the estrogen receptor alpha (ER-alpha) signaling pathway using the BG1 cell line in the presence of 0.1 nM 17-beta-estradiol (AID 1259244); note: nearly all actives have a fitted effect of over 50% in size; note: potency is the fitted concentration of half-maximal effect
Summary of the method: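 Antagonist mode: compounds in DMSO are pinned onto VM7Luc4E2 reporter cells, 0.1 nM final 17beta-estradiol is added, and after 22 h at 37C luciferase luminescence is measured with ONE-Glo.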

[3] = qHTS assay to identify small molecule HDAC inhibitors (AID 1259364);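 note: wild-type HCT-116 cells with endogenous class I/II HDAC activity; top concentration of the series differs between compounds; nearly all actives have a fitted effect of over 45% in size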
Summary of the method: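 Cells (HCT-116, wild type) are seeded at 1,500 per well, incubated overnight, treated with compound in DMSO for 2 hr, then developed with HDAC-Glo I/II reagent for 30 min at room temperature.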

[4] = qHTS assay to identify small molecule HDAC inhibitors - cell viability counter screen (AID 1259365); note: series mostly up to about 92 µM; nearly all actives have a fitted effect of over 50% in size
Summary of the method: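 Wild-type HCT-116 cells were seeded at 1,500 per well, incubated overnight at 37 C, then exposed to compounds in DMSO for 2hr. Viability was read by CellTiter-Glo luminescence after 30min at room temperature.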

[5] = qHTS assay to identify small molecule agonists of the sonic hedgehog signaling (Shh) pathway - cell viability counter screen (AID 1259366); note: nearly all actives have a fitted effect of over 50% in size
Summary of the method: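 NIH/3T3-derived 3T3 Gli1-Luc cells (stable Gli1-responsive firefly luciferase reporter) were seeded, rested 4 hr at 37 C/5% CO2, then exposed to compounds in DMSO for 24 hr; viability was read by CellTiter-Fluor fluorescence in the same wells.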

[6] = qHTS assay to identify small molecule antagonists of the sonic hedgehog signaling (Shh) pathway - cell viability counter screen (AID 1259367); note: nearly all actives have a fitted effect of over 55% in size
Summary of the method: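 Conditioned medium drove Shh signaling in 3T3 Gli1-Luc cells exposed to compounds at 37C and 5% CO2. Viability was determined from CellTiter-Fluor fluorescence, with reagent incubated 1 hr after 23 hr of treatment.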

[7] = qHTS assay to identify small molecule antagonists of the sonic hedgehog signaling (Shh) pathway (AID 1259369; calls by dose curve; note: nearly all actives have a fitted effect of over 45% in size)
Summary of the method: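 Cells are plated and held 4hr at 37 C, compounds (DMSO) are pinned in, conditioned medium is added to stimulate the pathway, and after 24hr luciferase reagent is added for 30min before luminescence is read.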

[8] = biological target: Estrogen receptor beta (Homo sapiens) (UniProt Q92731); assay: qHTS assay to identify small molecule agonists of the estrogen receptor beta (ER-beta) signaling pathway (AID 1259377; active = well fitted activation curve with a large enough effect in the signal ratio in the repeat runs, not every such curve was filed as active; the % refers to the signal ratio)
Summary of the method: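 ER-beta-UAS-bla HEK293T (GripTite) cells carrying a UAS-driven beta-lactamase reporter, in medium with 2% charcoal-stripped FBS, were exposed to compounds for 16 hr at 37C; LiveBLAzer B/G FRET substrate was then added and fluorescence read after 2 hours at room temperature.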

[9] = qHTS assay to identify small molecule agonists of the androgen receptor (AR) signaling pathway in the presence of an antagonist - cell viability counter screen (AID 1259379);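 note: MDA-kb2 human breast cancer cells carrying an MMTV luciferase reporter; series mostly up to about 92 µM; nearly all actives have a fitted effect of over 25% in size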
Summary of the method: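 Cytotoxicity is assessed by CellTiter-Fluor in MDA-kb2 cells carrying an MMTV-driven luciferase reporter. Cells receive 3.0uM nilutamide plus compounds at 15 concentrations and incubate 16 hr at 37C without CO2 before fluorescence reading.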

[10] = qHTS assay to identify small molecule antagonists of the estrogen receptor beta (ER-beta) signaling pathway - cell viability counter screen (AID 1259382); note: series mostly up to about 92 µM; nearly all actives have a fitted effect of over 55% in size
Summary of the method: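 Cytotoxicity counter screen multiplexed with the beta-lactamase antagonist assay: GripTite HEK293T ER-beta-bla cells were treated 16 hr with test chemicals in the presence of 1nM 17-beta-estradiol, and viability was measured by CellTiter-Glo.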

[11] = biological target: Estrogen receptor (Homo sapiens) (UniProt P03372); assay: qHTS assay to identify small molecule agonists of the estrogen receptor alpha (ER-alpha) signaling pathway in the presence of an antagonist (AID 1259383; calls by dose curve; note: top concentration of the series differs between compounds; nearly all actives have a fitted effect of over 15% in size)
Summary of the method: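 Agonist-mode confirmation in the presence of the ER antagonist ICI-182,780 at 10.0nM final. Breast-derived VM7Luc4E2 reporter cells were exposed to compounds for 22hr, and ERE-driven luciferase was quantified by luminescence.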

[12] = qHTS assay to identify small molecule agonists or antagonists of the thyroid stimulating hormone receptor (TSHR) signaling pathway - wild type cell line counter screen (AID 1259384; calls by dose curve)
Summary of the method: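 Wild-type HEK293 cells were plated 18 h at 37 C/5% CO2, pin-dosed with compound plus Ro20-1724 medium, held 30 min at room temperature, then given cAMP-d2 and anti-cAMP-cryptate; fluorescence was read after 1 h. Fifteen concentrations, triplicate.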

[13] = biological target: Thyrotropin receptor (Homo sapiens) (UniProt P16473); assay: qHTS assay to identify small molecule antagonists of the thyroid stimulating hormone receptor (TSHR) signaling pathway (AID 1259385; calls by dose curve; note: nearly all actives have a fitted effect of over 20% in size)
Summary of the method: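 TSHR-HEK293 cells were plated and held 18 h at 37C/5% CO2, then given compound plus Ro20-1724 and stimulated with TSH at 1.5 ng/mL final. After 30 min at room temperature, cAMP was detected with cAMP-d2/anti-cAMP-cryptate (1 h) by fluorescence.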

[14] = qHTS assay to identify small molecule agonists of the estrogen receptor alpha (ER-alpha) signaling pathway in the presence of an antagonist - cell viability counter screen (AID 1259386);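 note: series mostly up to about 92 µM; cells exposed to compounds for 22 h at 37 °C before the viability read; nearly all actives have a fitted effect of over 30% in size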
Summary of the method: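 Cytotoxicity was measured in parallel with the ERE-luciferase agonist screen, in the same wells. The cells were VM7Luc4E2, which endogenously express ER-alpha, and treatment was with compounds plus 10.0nM ICI-182,780 for 22hr.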

[15] = qHTS assay to identify small molecule agonists of the sonic hedgehog signaling (Shh) pathway (AID 1259368; calls by dose curve; note: series mostly up to about 92 µM; nearly all actives have a fitted effect of over 15% in size)
Summary of the method: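 Cells of a mouse NIH/3T3 clone stably expressing luciferase under the Gli1 transcriptional response element are exposed to test chemicals for 24 hr at 37 C. Pathway activation is detected as a rise in luminescence.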

[16] = qHTS assay to identify small molecule agonists of the estrogen receptor beta (ER-beta) signaling pathway - cell viability counter screen (AID 1259380); note: nearly all actives have a fitted effect of over 30% in size; note: potency is the fitted concentration of half-maximal effect
Summary of the method: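 Cytotoxicity is measured in parallel with the reporter screen: after 16 hr compound exposure at 37C and a 2 hr LiveBLAzer step, CellTiter-Glo is added to the same ER-beta-UAS-bla HEK293T wells and luminescence read after 30 min.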

[17] = biological target: Estrogen receptor beta (Homo sapiens) (UniProt Q92731); assay: qHTS assay to identify small molecule antagonists of the estrogen receptor beta (ER-beta) signaling pathway (AID 1259378; active = well fitted inhibition curve with a large enough effect in the signal ratio in the repeat runs, not every such curve was filed as active; the % refers to the signal ratio)
Summary of the method: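 ER-beta-UAS-bla HEK293T (GripTite) cells in 2% charcoal-stripped FBS medium were preincubated 6 hr at 37C, dosed with compound, then stimulated with 1 nM E2 (final) for 16 hr; beta-lactamase reporter read by B/G FRET fluorescence after 2 hr substrate loading.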

Thyrotropin receptor (Homo sapiens), sequence (P16473 whole entry, looked up): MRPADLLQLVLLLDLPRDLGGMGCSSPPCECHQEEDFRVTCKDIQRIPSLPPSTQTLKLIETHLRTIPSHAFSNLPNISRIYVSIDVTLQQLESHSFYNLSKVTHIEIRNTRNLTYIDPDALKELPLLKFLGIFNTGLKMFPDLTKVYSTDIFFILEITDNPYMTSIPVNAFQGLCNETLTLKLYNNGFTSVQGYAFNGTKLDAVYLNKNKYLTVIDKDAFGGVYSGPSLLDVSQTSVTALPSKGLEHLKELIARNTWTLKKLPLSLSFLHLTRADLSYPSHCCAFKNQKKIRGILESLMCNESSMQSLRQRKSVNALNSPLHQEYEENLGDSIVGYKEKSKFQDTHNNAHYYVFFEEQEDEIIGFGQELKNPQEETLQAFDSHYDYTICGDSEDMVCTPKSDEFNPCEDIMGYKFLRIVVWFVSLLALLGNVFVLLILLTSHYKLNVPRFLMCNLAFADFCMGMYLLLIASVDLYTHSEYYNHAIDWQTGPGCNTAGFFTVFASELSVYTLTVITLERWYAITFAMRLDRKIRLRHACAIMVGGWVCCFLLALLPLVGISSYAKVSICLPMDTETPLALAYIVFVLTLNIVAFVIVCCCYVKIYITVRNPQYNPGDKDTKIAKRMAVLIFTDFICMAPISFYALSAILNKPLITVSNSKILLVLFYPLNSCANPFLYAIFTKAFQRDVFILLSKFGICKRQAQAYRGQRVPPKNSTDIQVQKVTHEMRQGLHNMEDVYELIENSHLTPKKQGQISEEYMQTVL
Estrogen receptor beta (Homo sapiens), sequence (Q92731 whole entry, looked up): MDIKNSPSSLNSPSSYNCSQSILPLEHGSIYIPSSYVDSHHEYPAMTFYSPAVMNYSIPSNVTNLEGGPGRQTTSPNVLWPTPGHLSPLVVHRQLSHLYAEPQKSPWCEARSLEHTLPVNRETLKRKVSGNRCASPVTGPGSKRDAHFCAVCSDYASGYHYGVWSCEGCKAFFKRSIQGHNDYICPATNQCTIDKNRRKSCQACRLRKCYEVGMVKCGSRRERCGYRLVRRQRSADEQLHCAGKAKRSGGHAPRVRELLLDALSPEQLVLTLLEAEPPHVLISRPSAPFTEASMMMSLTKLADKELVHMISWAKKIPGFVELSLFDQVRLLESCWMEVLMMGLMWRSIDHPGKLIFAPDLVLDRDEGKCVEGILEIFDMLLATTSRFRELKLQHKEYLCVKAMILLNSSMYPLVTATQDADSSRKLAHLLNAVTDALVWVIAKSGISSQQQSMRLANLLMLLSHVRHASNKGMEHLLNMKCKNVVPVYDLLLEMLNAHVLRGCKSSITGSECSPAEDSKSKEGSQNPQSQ
Estrogen receptor (Homo sapiens), sequence (P03372 whole entry, looked up): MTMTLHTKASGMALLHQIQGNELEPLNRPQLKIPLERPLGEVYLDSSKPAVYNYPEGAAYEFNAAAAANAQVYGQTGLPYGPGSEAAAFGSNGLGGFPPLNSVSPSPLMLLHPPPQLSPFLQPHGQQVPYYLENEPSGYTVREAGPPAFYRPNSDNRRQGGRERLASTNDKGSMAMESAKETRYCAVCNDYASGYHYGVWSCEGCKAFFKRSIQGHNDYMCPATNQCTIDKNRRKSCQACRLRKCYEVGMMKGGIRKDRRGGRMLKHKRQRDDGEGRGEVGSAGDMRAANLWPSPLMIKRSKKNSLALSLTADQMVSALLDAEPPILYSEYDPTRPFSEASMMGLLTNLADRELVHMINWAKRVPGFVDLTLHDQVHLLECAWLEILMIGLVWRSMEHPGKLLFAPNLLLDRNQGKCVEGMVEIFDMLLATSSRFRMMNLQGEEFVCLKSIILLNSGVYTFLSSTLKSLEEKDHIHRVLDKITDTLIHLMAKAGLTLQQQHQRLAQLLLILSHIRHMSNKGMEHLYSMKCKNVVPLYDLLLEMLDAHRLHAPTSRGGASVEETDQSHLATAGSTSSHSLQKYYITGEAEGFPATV

| SMILES | Potency [1] | Potency [2] | Potency [3] | Potency [4] | Potency [5] | Potency [6] | Potency [7] | Potency [8] | Potency [9] | Potency [10] | Potency [11] | outcome [12] | Potency [13] | Potency [14] | Potency [15] | Potency [16] | Potency [17] |
| --- | --- | --- | --- | --- | --- | --- | --- | --- | --- | --- | --- | --- | --- | --- | --- | --- | --- |
| CCCCCCCCCCCC[N+](C)(C)CCCS(=O)(=O)[O-] | inactive | inactive | inactive | inactive | inactive | inactive | inactive | inactive | inactive | inactive | inactive | inactive | inactive | inactive |  |  |  |
| COC(OC)(C(=O)c1ccccc1)c1ccccc1 | inactive | inactive | inactive |  | inactive | inactive | inactive | inactive | inactive | inactive |  | inactive | inactive | inactive | inactive | inactive |  |
| CC(C)(CCl)c1ccccc1 | inactive | inactive | inactive | inactive | inactive | inactive |  | inactive | inactive | inactive | inactive | inactive | inactive | inactive | inactive | inactive | inactive |
| CC1CC(=O)NN=C1c1ccc(NCC(C)(C)NCC(O)COc2cc(Cl)ccc2C#N)cc1 (stereo not given) | inactive | inactive | inactive | inactive | inactive | inactive |  | inactive | inactive | inactive | inactive | inactive |  |  | inactive |  | inactive |
| CCOC(=N)CC(=O)OCC | inactive | inactive | inactive | inactive | inactive | inactive |  | inactive | inactive |  | inactive | inactive | inactive |  | inactive |  |  |
| CC1=C(C=O)C(C)(C)CCC1 | inactive | inactive |  | inactive | inactive | inactive | inactive | inactive | inactive | inactive | inactive | inactive |  | inactive | inactive | inactive | inactive |
| N#C[C@@H]1C[C@@H]2C[C@@H]2N1C(=O)[C@@H](N)C12CC3CC(CC(O)(C3)C1)C2 | inactive | inactive | inactive | inactive | inactive | inactive | inactive |  | inactive | inactive | inactive | inactive | inactive | inactive |  | inactive |  |
| OCCSc1ccccc1 | inactive | inactive | inactive | inactive | inactive | inactive | inactive |  | inactive |  | inactive | inactive | inactive | inactive | inactive | 19.3 µM (active) |  |
| CN1CCCN=C1/C=C/c1cccs1 | inactive | inactive | inactive | inactive | inactive | inactive |  | inactive | inactive | inactive | inactive | inactive | inactive | inactive | inactive | inactive | inactive |
| CC(COc1ccc(C(C)(C)C)cc1)OS(=O)OCCCl (stereo not given) | inactive | 1.38 µM (active) | inactive | inactive | inactive | inactive |  |  |  | inactive |  | inactive | inactive | inactive | inactive |  |  |
| CCCCN(CCCC)C(=S)SSC(=S)N(CCCC)CCCC | inactive | inactive | inactive |  |  | inactive |  | inactive |  |  | inactive | inactive | inactive | inactive | inactive | inactive |  |
| CCC(C(=O)OCCOCCN(CC)CC)c1ccccc1 (stereo not given) | inactive | inactive | inactive | inactive | inactive | inactive |  | inactive | inactive | inactive | inactive |  |  | inactive | inactive | inactive |  |
| CC(CCc1ccc2c(c1)OCO2)NN (stereo not given) | inactive | inactive | inactive | inactive | inactive | inactive |  | inactive | inactive | inactive | inactive | inactive | inactive | inactive | inactive | inactive | inactive |
| C=CC(C)(O)CCCC(C)CCCC(C)CCCC(C)C (stereo not given) | inactive | inactive | inactive | inactive | inactive | inactive |  | inactive | inactive | inactive | inactive | inactive | inactive | inactive | inactive | inactive | inactive |
